In PubChem BioAssay one finds growth inhibition, inhibition and outcome data, which are given here for 19 compounds.

What is called inhibition is the relative decrease from the control value, in per cent.

The nature of test [1]: antimalarial activity against Dd2 strain (AID 2302;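 active = growth inhibition above 50% at the single 2 µM test dose, taken to imply half-maximal potency below 2 µM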;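 note: 0% = DMSO untreated growth and 100% = chloroquine plus artemisinin killed control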). To be noted: P. falciparum Dd2 in RBCs, LDH growth readout, 72 h; at 2 µM; active compounds read high.
Test [2] in a line: HepG2 cytotoxicity, primary screen, cytotoxicity control for P. falciparum antimalarial project, cell-based, ATP luminescence (AID 2303;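 active = inhibition above 50%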;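 note: 0% = DMSO wells and 100% = digitonin-killed cells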). To be noted: HepG2 viability, 24-48 h, at 10 µM, active compounds read high.
Test [3] addresses L-lactate dehydrogenase (Plasmodium falciparum (isolate CDC / Honduras)) (UniProt Q27743). The experiment in a line: PfLDH activity inhibition – cell lysate, 3D7 strain, counter-screen for P. falciparum growth inhibition project (AID 2304).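 Note: 0% = vehicle and 100% = reference inhibitor.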 To be noted: P. falciparum 3D7 crude extract, LDH APAD/NBT absorbance; at 2 µM; active compounds read high. For orientation: Counterscreens check selectivity or assay interference.

Test [4] can be described thus: inhibition of 3D7 malaria parasite growth – strain 3D7 (AID 2306).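 Note: 0% = DMSO wells and 100% = chloroquine plus artemisinin control wells.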 As to conditions: P. falciparum 3D7 erythrocytic growth, LDH absorbance, 72 h; at 2 µM; active compounds read high.
The target in test [5] is Calcium-dependent protein kinase 1 (Plasmodium falciparum (isolate 3D7)) (UniProt P62344). In words: PfCDPK1 kinase inhibitors, biochemical, TCAMS library (AID 1159585; cut-off not given, nearly all actives have IC50 up to about 0.98 µM;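 note: inhibitors leave more ATP so luminescence rises with inhibition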). As to conditions: recombinant PfCDPK1, Kinase-Glo ATP depletion luminescence. (In Kinase-Glo more light means more ATP remaining.)
Chain of Calcium-dependent protein kinase 1 (Plasmodium falciparum (isolate 3D7)) (P62344 whole entry, looked up): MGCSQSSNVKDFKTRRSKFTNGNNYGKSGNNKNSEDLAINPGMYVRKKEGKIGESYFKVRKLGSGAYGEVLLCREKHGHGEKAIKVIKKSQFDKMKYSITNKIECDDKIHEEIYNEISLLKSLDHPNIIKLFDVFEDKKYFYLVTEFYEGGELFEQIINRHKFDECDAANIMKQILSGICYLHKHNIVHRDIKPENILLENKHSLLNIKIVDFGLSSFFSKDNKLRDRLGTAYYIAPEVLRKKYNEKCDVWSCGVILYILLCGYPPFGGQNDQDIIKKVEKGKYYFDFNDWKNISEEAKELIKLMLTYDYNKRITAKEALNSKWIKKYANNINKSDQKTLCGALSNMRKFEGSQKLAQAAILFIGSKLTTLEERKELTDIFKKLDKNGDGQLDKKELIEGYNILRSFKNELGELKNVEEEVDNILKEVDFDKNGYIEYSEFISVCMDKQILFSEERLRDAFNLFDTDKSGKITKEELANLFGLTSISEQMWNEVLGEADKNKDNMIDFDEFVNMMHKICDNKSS
Test [6] deals with Plasmodium falciparum protein kinase 6 (PK6, PF3D7_1337100) (UniProt Q8IDW1). In words: PfPK6 kinase inhibitors, biochemical, TCAMS library (AID 1159586). To be noted: recombinant PfPK6, Kinase-Glo ATP depletion luminescence.
Chain of Plasmodium falciparum protein kinase 6 (PK6, PF3D7_1337100) (Q8IDW1 1-305): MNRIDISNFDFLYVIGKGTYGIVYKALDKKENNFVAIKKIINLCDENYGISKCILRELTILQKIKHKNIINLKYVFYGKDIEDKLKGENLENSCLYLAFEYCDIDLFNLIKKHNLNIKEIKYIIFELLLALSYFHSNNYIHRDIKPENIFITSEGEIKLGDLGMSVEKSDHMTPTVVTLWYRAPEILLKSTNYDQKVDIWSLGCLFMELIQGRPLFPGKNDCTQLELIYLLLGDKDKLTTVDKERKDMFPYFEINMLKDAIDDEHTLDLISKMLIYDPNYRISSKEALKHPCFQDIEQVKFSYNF
Test [7] deals with Protein kinase 7 (PK7), Plasmodium falciparum 3D7 (PF3D7_0213400) (UniProt Q7YTF7). In words: inhibition of Plasmodium PK7 catalytic activity – biochemical, TCAMS antimalarial set, Kinase-Glo luminescence (AID 1159587). As to conditions: recombinant PfPK7, Kinase-Glo ATP depletion luminescence.
Chain of Protein kinase 7 (PK7), Plasmodium falciparum 3D7 (PF3D7_0213400) (Q7YTF7 1-343): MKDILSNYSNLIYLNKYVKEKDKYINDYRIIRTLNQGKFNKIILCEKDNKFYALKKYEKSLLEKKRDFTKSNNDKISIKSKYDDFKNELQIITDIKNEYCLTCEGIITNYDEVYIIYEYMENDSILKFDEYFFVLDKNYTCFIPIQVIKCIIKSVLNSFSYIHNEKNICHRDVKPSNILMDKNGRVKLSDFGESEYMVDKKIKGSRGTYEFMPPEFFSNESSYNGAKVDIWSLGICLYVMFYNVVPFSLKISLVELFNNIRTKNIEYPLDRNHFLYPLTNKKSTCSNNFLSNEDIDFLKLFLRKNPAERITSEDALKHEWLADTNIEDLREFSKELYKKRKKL
Test [8] addresses Calcium-dependent protein kinase 4 (Plasmodium falciparum (isolate 3D7)) (UniProt Q8IBS5). In words: PfCDPK4 kinase inhibitors, biochemical, TCAMS library (AID 1159588; cut-off not given, nearly all actives have IC50 up to about 0.91 µM). As to conditions: recombinant PfCDPK4, Kinase-Glo ATP depletion luminescence.

Structures are written as SMILES. Values without a mark were called inactive. For some assays here: Measured potencies and affinities stand elsewhere. The source made the active and inactive calls. Unless noted, the rule behind the calls is not given here.

Chain of Calcium-dependent protein kinase 4 (Plasmodium falciparum (isolate 3D7)) (Q8IBS5 whole entry, looked up): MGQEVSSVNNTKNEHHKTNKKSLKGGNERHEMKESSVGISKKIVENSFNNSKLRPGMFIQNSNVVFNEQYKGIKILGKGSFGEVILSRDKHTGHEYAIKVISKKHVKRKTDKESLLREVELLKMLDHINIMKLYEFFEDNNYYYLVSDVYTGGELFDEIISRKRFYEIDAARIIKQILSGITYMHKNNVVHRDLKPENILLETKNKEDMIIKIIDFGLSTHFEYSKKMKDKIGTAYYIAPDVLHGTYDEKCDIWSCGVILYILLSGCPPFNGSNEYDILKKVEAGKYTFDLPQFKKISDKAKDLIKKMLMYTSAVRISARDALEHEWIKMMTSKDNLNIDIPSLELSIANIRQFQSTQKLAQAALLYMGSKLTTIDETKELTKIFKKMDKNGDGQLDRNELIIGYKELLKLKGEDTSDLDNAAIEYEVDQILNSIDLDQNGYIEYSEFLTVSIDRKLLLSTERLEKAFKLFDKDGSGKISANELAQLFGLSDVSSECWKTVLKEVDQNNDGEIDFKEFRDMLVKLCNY
Chain of L-lactate dehydrogenase (Plasmodium falciparum (isolate CDC / Honduras)) (Q27743 whole entry, looked up): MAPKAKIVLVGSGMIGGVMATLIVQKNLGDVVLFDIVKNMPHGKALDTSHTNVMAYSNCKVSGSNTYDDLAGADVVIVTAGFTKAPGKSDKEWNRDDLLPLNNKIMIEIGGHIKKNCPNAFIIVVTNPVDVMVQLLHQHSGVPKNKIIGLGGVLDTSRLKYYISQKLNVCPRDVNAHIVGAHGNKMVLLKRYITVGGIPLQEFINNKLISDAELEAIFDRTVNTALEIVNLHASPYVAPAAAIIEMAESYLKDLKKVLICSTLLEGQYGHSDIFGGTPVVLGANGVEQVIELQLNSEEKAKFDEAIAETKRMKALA

In the case of `CC(=O)N(Cc1ccc(CC(C)NCCc2cccc(Cl)c2)cc1)Cc1ccc(CC(C)NCCc2cccc(Cl)c2)cc1` (configuration not stated), the growth inhibition in test [1] is 94% (active); in test [4], 101% (active). The inhibition was 98% (active) in test [2] and -4% in test [3]. Also, the outcome in test [5], in test [6], in test [7] and in test [8] was inactive.

Regarding `O=C(Nc1ccc(Cl)c(C(F)(F)F)c1)c1ccc(C(=O)Nc2ccc(Cl)c(C(F)(F)F)c2)cc1`, the growth inhibition is 27% in test [1] and 88% (active) in test [4]. The results for the inhibition in test [2] and in test [3] were 9% and -2%, respectively. The outcome in test [5], in test [6], in test [7] and in test [8] was inactive.

Regarding `Fc1ccc(NC(=S)NCCc2ccccc2)cc1`, the growth inhibition was 0% in test [1] and 99% (active) in test [4]. Further, the inhibition in test [2] is -1%; in test [3], 3%. For the same compound, the outcome in test [5], in test [6], in test [7] and in test [8] was inactive.

With `O=C(Nc1cccc(-c2cccc(-c3nc4ccc(C(F)(F)F)cc4[nH]3)c2)c1)c1ccncc1`, the growth inhibition is 61% (active) in test [1] and 101% (active) in test [4]. Also, the inhibition was 52% (active) in test [2] and 4% in test [3]. The outcome in test [5], in test [6], in test [7] and in test [8] was inactive.

Consider `CC(C)(C)OC(=O)Nc1cccc(-c2csc(N=C(N)N)n2)c1`, for which the growth inhibition in test [1] was 83% (active); in test [4], 97% (active). The inhibition in test [2] is 4%; in test [3], 2%. The outcome in test [5], in test [6], in test [7] and in test [8] was inactive.

Take `CCOc1cc(CC)ccc1C1CCN(CCN2CCC(NC(=O)c3ccc(-c4ccc(C(C)=O)cc4)cc3)CC2)CC1`: the values for the growth inhibition in test [1] and in test [4] were 8% and 100% (active), respectively. Besides, the figures for the inhibition in test [2] and in test [3] were 25% and -1%, respectively. Moreover, the outcome in test [5], in test [6], in test [7] and in test [8] was inactive.

As for `COc1ccc(C(=O)CCC(=O)N(Cc2ccc(-c3ccc(CNCc4cccnc4)cn3)cc2)C2CCN(Cc3ccccc3)CC2)cc1F`, the growth inhibition was 26% in test [1] and 94% (active) in test [4]. Moreover, the inhibition in test [2] was 30%; in test [3], 3%. Moreover, the result in test [5], in test [6], in test [7] and in test [8] was inactive.

For the compound `Clc1cccc(C23N=C(Nc4nc5ccccc5[nH]4)NC2(c2ccccc2)NC(Nc2nc4ccccc4[nH]2)=N3)c1` (configuration not stated), the growth inhibition in test [1] is 88% (active); in test [4], 85% (active). For the same compound, the inhibition in test [2] and in test [3] was -3% in each case. Moreover, the outcome in test [5], in test [6], in test [7] and in test [8] was inactive.

Take `Cc1[nH]c2ccccc2c(=O)c1[N+](=O)[O-]`: the growth inhibition in test [1] is -2%; in test [4], 88% (active). Moreover, the inhibition in test [2] was 5%; in test [3], -5%. The result in test [5], in test [6], in test [7] and in test [8] was inactive.

For `Cc1nc2c(=O)sc3ccccc3c2n1Cc1ccccc1`, the growth inhibition is 26% in test [1] and 95% (active) in test [4]. Also, the inhibition in test [2] was -1%; in test [3], 1%. The result in test [5], in test [6], in test [7] and in test [8] was inactive.

Consider `COc1cc(Cc2cnc(N)nc2N)cc(OCC(C)(C)C(=O)O)c1OC`, for which the growth inhibition is -4% in test [1] and 89% (active) in test [4]. Moreover, the inhibition in test [2] was -3%; in test [3] it was -2%. Moreover, the result in test [5], in test [6], in test [7] and in test [8] was inactive.

Take `O=c1cc(NCCCNC2CCc3c(Cl)cc(Cl)cc32)[nH]c2ccccc12` (configuration not stated): the results for the growth inhibition in test [1] and in test [4] were 29% and 100% (active), respectively. The inhibition was 3% in test [2] and 0% in test [3]. Besides, the result in test [5], in test [6], in test [7] and in test [8] was inactive.

As to `OC(CNc1ccnc(Nc2cccc(Cl)c2)n1)c1ccc(C(F)(F)F)cc1` (configuration not stated), the values for the growth inhibition in test [1] and in test [4] were 61% (active) and 101% (active), respectively. Moreover, the inhibition is 13% in test [2] and 5% in test [3]. Also, the outcome in test [5], in test [6], in test [7] and in test [8] was inactive.

For the compound `COc1ccc(-c2nonc2NC(=O)c2cccc(Cl)c2)cc1OC`, the values for the growth inhibition in test [1] and in test [4] were 63% (active) and 98% (active), respectively. The figures for the inhibition in test [2] and in test [3] were 41% and 4%, respectively. In addition, the outcome in test [5], in test [6], in test [7] and in test [8] was inactive.

Regarding `CC(C)CCN1CCCN(Cc2ccc(C(=O)NCc3ccc(Cl)cc3)cc2)CC1`, the growth inhibition was -4% in test [1] and 84% (active) in test [4]. Also, the inhibition is 16% in test [2] and 1% in test [3]. For the same compound, the result in test [5], in test [6], in test [7] and in test [8] was inactive.

On to `COc1cc2nccc(Nc3ccc(OCc4ccccc4)cc3)c2cc1OC`, for which the growth inhibition in test [1] was 99% (active); in test [4] it was 101% (active). The inhibition in test [2] is 35%; in test [3], 1%. For the same compound, the result in test [5], in test [6], in test [7] and in test [8] was inactive.

`C=CCOC(=O)N1CCC(CNCc2cccc(-c3ccc(-c4nc5ccccc5[nH]4)s3)c2)C1` (configuration not stated): the values for the growth inhibition in test [1] and in test [4] were 63% (active) and 99% (active), respectively. In addition, the inhibition was 9% in test [2] and 0% in test [3]. Moreover, the outcome in test [5], in test [6], in test [7] and in test [8] was inactive.

In the case of `O=C(Cc1cnc[nH]1)Nc1ccc(-c2cccc(-c3nc4ccc(C(F)(F)F)cc4[nH]3)c2)cc1`, the growth inhibition in test [1] was 95% (active); in test [4] it was 101% (active). Moreover, the inhibition in test [2] is 20%; in test [3], -8%. Also, the result in test [5], in test [6], in test [7] and in test [8] was inactive.

With `CCN(CC)CCN(Cc1ccc(-c2ccc(C(F)(F)F)cc2)cc1)C(=O)Cn1c(SCc2ccc(F)cc2)cc(=O)c2ccccc21`, the growth inhibition in test [1] was 70% (active); in test [4], 101% (active). In addition, the inhibition is 50% (active) in test [2] and -5% in test [3]. In addition, the result in test [5], in test [6], in test [7] and in test [8] was inactive.
